RORgamma inh – ROR gamma (mouse) transcription inhibition; P51450; Drosophila S2 Gal4-RORgamma UAS-luciferase reporter, 20 h; Potency, µM (top dose mostly 53.6 µM), inactives show top-dose activity change, negative = inhibition, most hits filed as inhibitors; 310,000 compounds, 5.4% hits; note: potency is the fitted concentration of half-maximal effect; nearly all actives have a fitted effect of over 60% in size
Target sequence (P51450 whole entry, looked up, the tested form may be a part): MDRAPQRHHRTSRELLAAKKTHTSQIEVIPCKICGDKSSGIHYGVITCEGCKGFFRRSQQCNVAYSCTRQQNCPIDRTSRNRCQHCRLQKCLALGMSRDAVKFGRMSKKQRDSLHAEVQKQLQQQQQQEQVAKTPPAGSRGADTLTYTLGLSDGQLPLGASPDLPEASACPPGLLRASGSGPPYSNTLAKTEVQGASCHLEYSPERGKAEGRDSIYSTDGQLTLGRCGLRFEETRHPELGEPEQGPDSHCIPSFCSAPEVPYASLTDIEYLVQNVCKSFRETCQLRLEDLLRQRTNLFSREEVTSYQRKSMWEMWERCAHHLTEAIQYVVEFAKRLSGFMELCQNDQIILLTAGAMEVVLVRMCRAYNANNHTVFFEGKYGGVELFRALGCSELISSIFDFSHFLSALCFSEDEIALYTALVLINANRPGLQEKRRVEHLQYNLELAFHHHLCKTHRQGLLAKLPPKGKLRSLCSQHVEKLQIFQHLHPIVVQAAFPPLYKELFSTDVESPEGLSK
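Luciferase reporter read in Schneider cells carrying Gal4-RORγ (mouse) and UAS-Photinus luciferase; cells given compound 1 h before 700 uM copper sulfate induction, then incubated 20 h at ambient temperature.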
ELG1 DNA repair – ELG1-dependent DNA repair inhibition. 330,000 compounds, 2.3% hits. HEK293T ELG1-luciferase reporter, luminescence, 16 h; DNA damage induced by 5-fluorouridine. Potency, µM (top dose mostly 46.1 µM), without a hit: at the top dose activity change, negative = inhibition, hits mostly inhibitors. AID 504467; note: potency is the fitted concentration of half-maximal effect; nearly all actives have a fitted effect of over 55% in size
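5-Fluorouridine DNA damage + compound/DMSO, 2,000 cells/well, 16 h, 37 °C/5% CO2. ONE-Glo, 30 min RT, luminescence. Readout = decrease in reporter signal.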
DT40 TDP1 no CPT – qHTS for Inhibitors of human tyrosyl-DNA phosphodiesterase 1 (TDP1): qHTS in cells in absence of CPT. DT40 Tdp1-/- hTDP1 cells, no CPT, ATP luminescence, 48 h. Potency, µM (highest dose often 46.2 µM), for inactives: at the highest dose activity change, negative = growth inhibition, actives largely listed as inhibitors. 420,000 compounds, 15% hits; note: potency is the fitted concentration of half-maximal effect; nearly all actives have a fitted effect of over 55% in size
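Cells were dispensed at 400 per well, compounds added by pin tool, plates incubated ≥48 hr at 37 °C, then CellTiter-Glo added for 30 min at room temperature before luminescence reading. Line: DT40 Tdp1-/- complemented with hTDP1; camptothecin omitted.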
Gal4-VP16 FLuc – Gal4-VP16 reporter inhibition counter-screen; Drosophila S2 Gal4-VP16 UAS-luciferase, luminescence, 20 h; Potency, µM (titrated, usually from 53.6 µM), for inactives: at the highest dose activity, negative = inhibition, actives largely listed as inhibitors; 310,000 compounds, 3.5% hits; AID 2546;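 note: Gal4-VP16 expression switched on by copper sulfate through the metallothionein promoter; potency is the fitted concentration of half-maximal effect; nearly all actives have a fitted effect of over 50% in size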
IL-1B inflam inh – inhibitors of inflammasome signaling (IL-1 beta secretion); THP-1 LPS/ATP IL-1B secretion, AlphaLISA, 16 h; active compounds read low; activity change, % at 57.5 µM; 360,000 compounds, 4.7% hits; AID 743279; in the data active = activity change below about -50%; inconclusive = mostly about -30% to -49%
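THP-1 cells pretreated 1 hr with compounds (up to 57.5 uM final), then stimulated with LPS (250 ng/mL final) plus ATP (1.25 mM final); secreted IL-1B measured by AlphaLISA after 16 hr, decreased signal indicating inhibition.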
TDP1 cell CPT – growth inhibition of DT40 Tdp1-/-;hTDP1 cells with camptothecin (screen for TDP1 inhibitors); 420,000 compounds, 12% hits; AID 686979; chicken DT40 Tdp1-/-;hTDP1 cells + 20 nM CPT, ATP luminescence, 48 h; Potency, µM (titrated, usually from 46.2 µM), inactives show top-dose activity change, negative = growth inhibition, usual class: inhibitors; note: potency is the fitted concentration of half-maximal effect; nearly all actives have a fitted effect of over 55% in size
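Chicken DT40 Tdp1-/- cells stably complemented with human TDP1 were seeded at 400 cells/well in medium containing 20 nM camptothecin, exposed to pin-transferred compounds, and grown at 37 °C for at least 48 hr. Viability was read as ATP luminescence.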
* marks the source's active call; other numbers are inactive results; i = inactive; ? = inconclusive; . = no result shown; [ ] = remark or other dose. A selection: hits, their analogues and other compounds. The true share with any hit is near 21%. Unless noted, calls come from the whole dose curve; as a rule, active = well fitted curve in the direction sought with a large enough effect; inconclusive = small, poorly fitted or top-dose-only effect, or another doubt; inactive = no such curve, though single readings can be large; an effect the other way counts as inactive or inconclusive. % is set by controls: 0 for no effect and ±100 for the full control effect.

SMILES	RORgamma inh	ELG1 DNA repair	DT40 TDP1 no CPT	Gal4-VP16 FLuc	IL-1B inflam inh	TDP1 cell CPT
CSc1ncccc1C(=O)N1CCN(S(=O)(=O)c2ccccc2)CC1	-10%	8%	-1%	11%	21	-3%
c1ccc(Cn2c(NCc3ccncc3)nc3ccccc32)cc1	2%	?	-18%	-21%	8	-18%
COc1ccc(S(=O)(=O)c2c(O)c3ccc(C(=O)Nc4ccc(F)cc4)cc3[nH]c2=O)cc1	2%	10%	18%	5%	-2	-22%
CCCN1C2=NCCCN2c2ccccc21	-13%	-36%	-6%	8%	22	2%
CCCCN1C2=NCCCN2c2ccccc21	-5%	?	?	-2%	14	?
Cc1noc(/C=C/N(C)C)c1S(=O)(=O)N1CCCC(C(=O)NC2CCCCC2C)C1 (stereo unspecified)	-12%	-23%	21µM*	-5%	-13	?
CC(C)CC(NC(=O)C1CCC(C)CC1)C(=O)N1CCN(c2ccccn2)CC1 (stereo unspecified)	17%	-17%	23µM*	-4%	-18	16µM*
Cc1ccc(S(=O)(=O)N2CCCC2CNC(=O)c2ccc3c(c2)OCO3)cc1 (stereo unspecified)	.	10%	18µM*	.	-18	?
O=C(c1ccc(F)cc1)C1CCN(C(=O)c2ccc(Cl)cc2)CC1	.	.	18µM*	.	-10	?
CCC1CSC(Nc2ccc(C(=O)/C=C/c3ccc(OC)c(OC)c3)cc2)=N1 (stereo unspecified)	?	21µM*	13µM*	?	-93*	?
N[C@@H](C(=O)O)c1ccc(O)c(C(=O)O)c1	18%	.	-11%	-8%	.	14%
O=C(NC1CCCC1)C(c1ccc(F)cc1)N(C(=O)Cc1cccs1)c1ccc2c(c1)OCCO2 (stereo unspecified)	-8%	-17%	?	-4%	-11	?
Fc1ccccc1N1CCN(Cc2nc(-c3ccccc3)no2)CC1	4%	-3%	-16%	-2%	15	-12%
Cc1cccc(N/C(N)=N/c2nc(CSc3ccc(Cl)cc3)cc(=O)[nH]2)c1	-5%	?	9.2µM*	5%	13	8.2µM*
COc1cn(-c2ccccc2)nc1C(=O)NCc1ccccc1	-3%	2%	-19%	-13%	?	-27%
COc1cc(C(F)(F)F)nc(-c2ccccn2)n1	-32%	26%	-22%	1%	9	18%
COc1ccc(C2=C(C=Nc3c(C)n(C)n(-c4ccccc4)c3=O)C(c3ccccc3C)c3ccccc3O2)cc1OC (stereo unspecified)	13%	2.9µM*	-26%	-3%	-23	-27%
Cc1ccc(S(=O)(=O)n2nc(C)c(S(=O)(=O)N3CCC(C)CC3)c2C)cc1	.	.	4%	.	.	-19%
CC(Sc1nc(C(C)(C)C)cc(-c2ccccc2)c1C#N)C(=O)Nc1ccccc1 (stereo unspecified)	-12%	0%	29µM*	-9%	23	?
Cc1ccc(-c2csc3ncnc(N4CCc5ccccc5C4)c23)cc1	33%	?	21µM*	2%	36	?
CCOC(=O)c1c(NC(=S)NC(=O)c2cnn(CC)c2)sc2c1CCC(C)C2 (stereo unspecified)	11µM*	1%	?	-6%	11	?
Cc1cn([C@H]2C[C@H](O)[C@@H](CCC(=O)NCCN3CCCCC3)O2)c(=O)[nH]c1=O	.	3%	-14%	.	16	-6%
Cc1ccsc1/C=N/Nc1ncc(Cl)cc1Cl	7.1µM*	?	?	5µM*	-14	?
CCCc1nc2sc3c(=O)n(N)cnc3c2c2c1CCCC2	9%	0%	9.2µM*	1%	17	12µM*
CCOC(=O)CC(=O)CSc1nc2c(c(C)c1C#N)CCC2	?	15%	7.3µM*	?	11	15µM*
SMILES	RORgamma inh	ELG1 DNA repair	DT40 TDP1 no CPT	Gal4-VP16 FLuc	IL-1B inflam inh	TDP1 cell CPT
COc1ccc(CCNC(=O)c2c(-c3ccccc3)noc2C)cc1OC	4%	0%	-19%	1%	-1	-27%
Cc1ccc(C(=O)OCC(=O)Nc2ccccc2)cc1S(=O)(=O)N1CCCCC1	.	?	-8%	.	-4	-9%
COC(=O)c1ccc(N2CCN(S(=O)(=O)c3ccc(Br)cc3)CC2)c([N+](=O)[O-])c1	31%	-19%	?	-6%	-18	?
NS(=O)(=O)c1cccc(-n2cnnn2)c1	1%	11%	5%	-11%	12	-9%
COc1ccc(-n2cc(-c3ccccc3)c3c(NC4CCCCC4)ncnc32)cc1	.	.	12µM*	.	.	?
O=C(Nc1sc2c(c1C(=O)Nc1ccccc1Cl)CCCC2)c1ccccc1F	.	.	-10%	.	.	-7%

Compound activity from PubChem.
